Test results reported in PubChem BioAssay AID1159580 (chemical genetic matrix, 2015).
Among all 5,500 compounds or so, about 2,000 (36%) were called active. Not shown: some 18% with an inconclusive outcome. Cut-off read from the data, not from the text of the source: active = normalized growth mostly below about 0.91 (no sharp cut-off); inconclusive = no clear call, values can overlap the other calls; inactive = mostly above about 0.92. The list shows a part of the results.

Test: chemical genetic growth profiling, strain panel (AID 1159580);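 note: tested at 20 µM; growth read once vehicle control cultures reached saturation at 30 °C; 1 = growth at the plate median or of vehicle wells; lower values mean less growth of the strain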
Settings: S. cerevisiae deletion strains, growth OD

Measured: normalized growth

C[C@]12CCC(=O)C=C1CC[C@@H]1[C@@H]2C(=O)C[C@@]2(C)[C@H]1CC[C@]2(O)C(=O)CO
inactive: locus YAL040C, strain CLN3, hits give low values 0.957 | locus YCL061C, strain MRC1 (second series), hits give low values 0.993 | locus YDR150W, strain NUM1, hits give low values 1 | locus YDR363W, strain ESC2, hits give low values 0.986 | locus YER002W, strain NOP16, hits give low values 0.966 | locus YNL128W, strain TEP1, hits give low values 0.978 | locus YNL153C, strain GIM3, hits give low values 0.979 | locus YNL175C, strain NOP13, hits give low values 0.982 | locus YNL197C, strain WHI3, hits give low values 0.942 | locus YNL224C, strain SQS1, hits give low values 0.983 | locus YNL322C, strain KRE1, hits give low values 0.988 | locus YOR083W, strain WHI5 (second series), hits give low values 0.94 | locus YPL241C, strain CIN2, hits give low values 0.995
